{
  "source": "PubChem BioAssay AID624308",
  "about": "(National Center for Advancing Translational Sciences (NCATS), 2012)",
  "target": "Peptidyl-prolyl cis-trans isomerase NIMA-interacting 1 (Homo sapiens) (UniProt Q13526)",
  "sequence (Q13526 whole entry, looked up)": "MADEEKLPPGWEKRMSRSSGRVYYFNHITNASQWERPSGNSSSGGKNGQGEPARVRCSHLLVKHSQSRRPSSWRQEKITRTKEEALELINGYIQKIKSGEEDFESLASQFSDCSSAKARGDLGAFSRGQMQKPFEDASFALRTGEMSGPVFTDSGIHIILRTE",
  "experiment": "qHTS Assay to Find Inhibitors of Pin1: Hit Validation",
  "settings": "Pin1 FP peptide displacement, HiFluor488 probe",
  "from_the_text": "The unique chemical properties of Pro allow for the adoption of two completely distinct amide bond conformations (cis and trans). Peptidyl-prolyl cis/trans isomerases (PPIases) are evolutionary conserved enzymes that catalyze cis/trans isomerization of peptidyl-prolyl peptide bonds. Distinct from all other PPIases such as cyclophilins and FK506-binding proteins (FKBPs), Pin1 binds a subset of phos.Ser/Thr-Pro-containing proteins using its protein-targeting WW domain and isomerizes only specific phos.Ser/Thr-Pro bonds, which cannot be effectively catalyzed by other known PPIases. […] The goal of this screen is to find small-molecule inhibitors of Pin1 using a fluorescence polarization competition assay. […]\nPin1 (0.6 uM) was dispensed into black, solid 1536-well plates at 2 uL/well in 10 mM HEPES (pH 7.5), 10 mM NaCl, 0.01% Tween20, 1 mM DTT, and 1% glycerol. […] The plates were measured on a ViewLux plate reader for fluorescence polarization signal using a 480/20 nM nm excitation filter and 540/25 nM nm S and P emission filters with a 20 second exposure. The %Activity was determined from the corrected fluorescence polarization values. […] Concentration-response curves were fitted to the signals arising from the resulting fluorescence polarization. […] Keywords: Peptidyl prolyl isomerase, Pin1, fluorescence polarization, MLSMR, MLPCN, NIH Roadmap, qHTS, NCGC",
  "note": "Inconclusive results are not listed. The source made the active and inactive calls. Calls come from the whole dose curve; as a rule, active = well fitted inhibition curve with a large enough effect; inconclusive = small, poorly fitted or top-dose-only effect; inactive = flat fitted curve, though single readings scatter.",
  "data": [
    {"smiles": "Cc1cc2c(C(C)C)c(O)c(O)c(C=O)c2c(O)c1-c1c(C)cc2c(C(C)C)c(O)c(O)c(C=O)c2c1O", "values": [
      {"measurement": "Potency", "result": "1.69 µM (active)"}
    ]}
  ]
}
